Bioassay records as filed in PubChem.
Cruzain noTriton – inhibitors of Trypanosoma cruzi cruzain without detergent. AID 1476. Potency, µM, hits mostly inhibitors. 200,000 compounds, 2.3% hits. P25779. purified cruzain, Z-FR-AMC fluorescence, no detergent; further: nearly all actives have a fitted effect of over 40% in size
Target sequence (P25779 123-467 limits assumed): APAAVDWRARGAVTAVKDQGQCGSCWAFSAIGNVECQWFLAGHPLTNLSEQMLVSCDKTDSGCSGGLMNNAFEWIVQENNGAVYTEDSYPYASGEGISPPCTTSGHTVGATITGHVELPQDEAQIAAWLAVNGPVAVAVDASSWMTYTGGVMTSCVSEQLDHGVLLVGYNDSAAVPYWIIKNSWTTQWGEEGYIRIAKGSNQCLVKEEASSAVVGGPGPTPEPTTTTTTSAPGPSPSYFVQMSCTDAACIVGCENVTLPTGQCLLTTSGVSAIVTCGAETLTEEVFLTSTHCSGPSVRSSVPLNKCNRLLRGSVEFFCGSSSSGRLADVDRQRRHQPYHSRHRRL
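Detergent-free condition (0.00005% Triton X-100) in acetate buffer pH 5.5 with DTT. 1.5 nM enzyme and compound were pre-mixed 15 min, then 2 uM Z-FR-AMC substrate added; reaction progress from fluorescence change between first and third reads (60 s).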
Cruzain inh Det – blocks cruzain activity in presence of Triton detergent; P25779; 200,000 compounds, 0.43% hits; AID 1478; Potency, µM, most hits filed as inhibitors; purified cruzain, Z-FR-AMC fluorescence, 0.01% Triton; further: nearly all actives have a fitted effect of over 40% in size
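Purified cruzain (1.5 nM final) was preincubated with compounds for 15 min at room temperature in 100 mM sodium acetate pH 5.5, 5 mM DTT, 0.01% Triton X-100. Reaction started with 2 uM Z-FR-AMC; AMC fluorescence change over 60 s gave activity.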
Papain counter – papain (Carica papaya) inhibition counter-screen; 410 compounds, 41% hits; shares compounds with Cruzain inh Det; purified papain, Z-FR-AMC fluorescence cleavage; Potency, µM, actives largely listed as inhibitors; further: nearly all actives have a fitted effect of over 35% in size
Target sequence (P00784 whole entry, looked up): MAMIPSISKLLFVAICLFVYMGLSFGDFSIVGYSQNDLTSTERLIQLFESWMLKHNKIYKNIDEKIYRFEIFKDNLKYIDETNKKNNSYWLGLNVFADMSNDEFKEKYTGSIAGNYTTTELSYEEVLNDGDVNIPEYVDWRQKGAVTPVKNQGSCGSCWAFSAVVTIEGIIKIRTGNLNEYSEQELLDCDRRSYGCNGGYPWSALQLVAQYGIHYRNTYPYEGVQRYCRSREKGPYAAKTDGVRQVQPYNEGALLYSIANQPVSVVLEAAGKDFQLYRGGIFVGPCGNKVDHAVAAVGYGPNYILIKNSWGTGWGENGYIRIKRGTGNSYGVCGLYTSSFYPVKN
Large screens that a line does not name were inactive (follow-up assays come after a bar, where shown). This is a sample that favours compounds with a hit; in the whole collection about 2.6% have one here. The call rests on the fitted dose curve; in most records, active means well fitted curve in the direction sought with a large enough effect; inconclusive means small, poorly fitted or top-dose-only effect, or another doubt; inactive means no such curve, though single readings can be large; an effect the other way counts as inactive or inconclusive.

CCOC(=O)C1=NN(c2ccccc2)C2(S1)SC(C(C)=O)=C(C)N2c1ccccc1 (stereo not drawn)	none
Cc1noc(-c2ccc(NC(C)c3ccccc3)c([N+](=O)[O-])c2)n1 (stereo not drawn)	none
COc1ccc(/C=C/C(=O)Nc2ccc(-n3nncc3-c3ccc(Br)cc3)cc2)cc1OC	none (no result: Cruzain noTriton, Cruzain inh Det) | Papain counter inactive
COc1ccc2sc(N(Cc3cccnc3)C(=O)C3CCCCC3)nc2c1	none
Cn1ncnc2c(=O)n(C)c(=O)nc1-2	Cruzain noTriton 1.3µM, Cruzain inh Det 1.3µM | Papain counter inactive
COc1cccc(C(=O)N/N=C/c2ccc(Oc3ccc([N+](=O)[O-])cn3)c(OC)c2)c1	none
CCc1ccc(-c2nn[nH]n2)cc1	none
CCNc1ncc2nc(C)c(=O)n(C)c2n1	none
Cc1ccc(NC(=O)c2ccc(-n3nncc3-c3ccccc3)cc2)cc1	none (no result: Cruzain noTriton, Cruzain inh Det) | Papain counter inactive
CCc1ccc(CN2CCc3nc(Nc4ccccc4)ncc3C2)cc1	Cruzain noTriton inconclusive
COc1cccc(/C=C/c2nc(C#N)c(NC3CCCCC3)o2)c1	none
N#Cc1nc(NCCCCO)nc(Nc2ccccc2)n1	none (no result: Cruzain noTriton, Cruzain inh Det) | Papain counter 2.2µM
Cc1cc(C)nc(SCC(=O)N/N=C\C(Br)=C\c2ccccc2)n1	none
Cc1ccccc1-c1nccc(-n2ccnc2)n1	none
CCOc1cc(/C=N/NC(N)=O)ccc1OC(=O)c1ccc(C)cc1	none
COc1cc(NS(=O)(=O)c2ccc(NC(=S)NC(=O)c3sc4ccccc4c3Cl)cc2)nc(OC)n1	none
COc1ccc(S(=O)(=O)NCCC(C)C)cc1OC	none
Cc1cc(C)cc(NC(=O)CN2C(=O)c3ccccc3Sc3ncccc32)c1	none
COc1cccc(CNC(=O)C2Cc3cc(S(=O)(=O)N4CCCCCC4)ccc3N2C(C)=O)c1 (stereo not drawn)	none
COc1cc2cc(CN(Cc3nnnn3Cc3ccco3)C3CCCCC3)c(=O)[nH]c2cc1OC	Cruzain noTriton 7.9µM, Cruzain inh Det 7.1µM | Papain counter 28µM
COc1ccc(CN(C)c2ccc(-c3nc(-c4ccc(OC)c(OC)c4)no3)cc2[N+](=O)[O-])cc1	Cruzain noTriton inconclusive
CCNC(=S)N/N=C1\C(=O)c2cccc3cccc1c23	Cruzain noTriton inconclusive
O=C(Cn1nc(C(F)(F)F)c2c1CCCC2)Nc1cccc(Cl)c1	none
COC(=O)[C@H](COC(C)(C)C)NC(=O)O[C@@H]1Cc2cc(OC)ccc2O[C@H]1c1cccc(OC)c1	none
COc1cccc(Nc2nc(C#N)nc(NC3CCCC3)n2)c1	none (no result: Cruzain noTriton, Cruzain inh Det) | Papain counter 0.28µM
C[C@@H](Cc1ccc(Cl)cc1Cl)NO	none
CC(C)Nc1nc(C#N)nc(Nc2ccccc2)n1	none (no result: Cruzain noTriton, Cruzain inh Det) | Papain counter 2.2µM
Cc1ccc(-c2nc(N)n(S(C)(=O)=O)n2)cc1	none
CCn1c(C(=O)NCc2ccc(OC)cc2)cc2sc(Cl)cc21	none
COc1cccc(C(=O)Nc2ccc(-n3nncc3-c3ccc(Br)cc3)cc2)c1OC	none
O=C(/C=C/c1cccc([N+](=O)[O-])c1)c1cccs1	none
CCCCNc1cc(C)nc(NCc2ccccc2)n1	none
CCOC(=O)c1c(C)oc2nc(C)nc(NCC3CCN(Cc4ccccc4C)CC3)c12	none
COc1ccc(/C=C/C(=O)Nc2ccccc2C(=O)O)cc1OC	none
COc1ccc(/C=C/C(=O)Nc2ccc(-n3nncc3-c3ccccc3)cc2)cc1OC	Cruzain noTriton 16µM, Cruzain inh Det 3.2µM | Papain counter inactive
Cc1ccc2[nH]c(=O)c(NC(N)=S)nc2c1	Cruzain noTriton 1.6µM, Cruzain inh Det 1.8µM | Papain counter inactive
CS(=O)(=O)N1CCC2(CCN(C(=O)Nc3cccc(C#N)c3)CC2)CC1	none
COc1ccc(C(C)=O)cc1CSc1nc(NCc2ccccc2)c2ccccc2n1	none
O=C(Nc1ccc(F)cc1)NC1CCCCC1	none
N#Cc1nc(Nc2ccc(-c3ccccc3)cc2)nc(NC2CCCC2)n1	none (no result: Cruzain noTriton, Cruzain inh Det) | Papain counter 3.5µM
CNc1nc(C#N)nc(Nc2ccccc2)n1	none (no result: Cruzain noTriton, Cruzain inh Det) | Papain counter 2.2µM
N#Cc1nc(Nc2ccc(F)cc2)nc(NC2CCCC2)n1	none (no result: Cruzain noTriton, Cruzain inh Det) | Papain counter 0.45µM
COc1nc(NCCN2CCOCC2)nc(Nc2ccccc2)n1	none
O=C(c1ccc(Cn2c(=O)[nH]c3ccccc3c2=O)cc1)N1CCN(c2ccc(F)cc2)CC1	none
c1ccc(-c2ccc(CN3C[C@@H]4C(c5ccccc5)C5(c6ccccc6)CC4(C5)[C@H]3c3ccccc3)cc2)cc1 (stereo partly drawn)	none
O=c1c(-c2ccc(Cl)cc2)nc2cnc(N3CCOCC3)nc2n1Cc1ccc(F)cc1	none
CCN1CCN(c2oc(/C=C/c3cc(OC)c(OC)c(OC)c3)nc2C#N)CC1	none
COC1C(O)C(CO)OC1n1cnc2c(=O)[nH]c(N)nc21 (stereo not drawn)	none
O=C(COc1ccccc1[N+](=O)[O-])N/N=C/c1ccc(O)cc1	none
CC(C)Nc1nc(C#N)nc(NC(C)C)n1	Cruzain noTriton 16µM, Cruzain inh Det 11µM | Papain counter 5µM
Cc1cccc(Nc2nc(N3CCCC3)nc(N3CCCC3)n2)c1	none
COc1ccc(-c2cc(C(F)(F)F)nc(-n3nc(C(F)(F)F)cc3C)n2)cc1	none
CCCc1cc(N2CCN(c3ccccc3F)CC2)n2cnnc2n1	none
CCN(CC)CCOc1ncnc2c1oc1ccccc12	none
CCOc1ccc(NC(=O)CSc2nc3nc(C)c(Cc4ccccc4)c(C)n3n2)cc1	none
COC(=O)N1CCC2(CCCN(Cc3ccc(C#N)cc3)C2)CC1	none
N#Cc1nc(NCC2CC2)nc(Nc2ccccc2)n1	none (no result: Cruzain noTriton, Cruzain inh Det) | Papain counter 1.3µM
Cc1ccccc1-c1nc2c(=O)n(C)c(=O)nc-2n(C)n1	none (no result: Cruzain noTriton, Cruzain inh Det) | Papain counter inactive
COc1cccc2[nH]c(-c3ccccn3)nc12	none
N#Cc1nc(Nc2cccc3ccccc23)nc(NC2CCCC2)n1	none (no result: Cruzain noTriton, Cruzain inh Det) | Papain counter 4.5µM
O=C(Nc1nc2ccc(S(=O)(=O)N3CCCC3)cc2s1)c1ccc(F)cc1	none
COc1ccc(-c2nc(C#N)c(NCCCN3CCOCC3)o2)cc1	Cruzain inh Det 20µM | Papain counter 4µM
CCOc1ccc2[nH]c(=O)c(CN(Cc3nnnn3Cc3ccco3)C3CCCCC3)cc2c1	Cruzain noTriton 10µM, Cruzain inh Det 6.3µM | Papain counter inactive
CC(C)CNc1nc(C#N)nc(Nc2ccccc2)n1	none (no result: Cruzain noTriton, Cruzain inh Det) | Papain counter 1.3µM
CCOc1ccc(-c2cc3c(=O)n(CC(=O)NCc4ccc(C)cc4)ccn3n2)cc1	none
CCc1ccc(-c2nc3c(=O)n(C)c(=O)nc-3n(CC)n2)cc1	none (no result: Cruzain noTriton, Cruzain inh Det) | Papain counter inactive
CCCCNc1nc(C#N)nc(Nc2ccccc2)n1	none (no result: Cruzain noTriton, Cruzain inh Det) | Papain counter 1µM
CN(C)C(=O)Nc1cccc(C(F)(F)F)c1	none
N#Cc1nc(Nc2cccc(Br)c2)nc(NC2CCCC2)n1	none (no result: Cruzain noTriton, Cruzain inh Det) | Papain counter 1.3µM
COc1ccc(C2c3c(ccc4ccccc34)Oc3ncn4nc(-c5ccco5)nc4c32)cc1 (stereo not drawn)	Cruzain noTriton inconclusive
COc1nc(Nc2ccc([N+](=O)[O-])cc2)nc(NC(C)C)n1	none
COc1ccc(CC[N@+]2(C)COc3cc4oc(=O)cc(C)c4cc3C2)cc1OC	none
NC(=O)CSc1nnc([C@@H](N)Cc2c[nH]c3ccccc23)o1	Cruzain noTriton 10µM, Cruzain inh Det 8.9µM | Papain counter inactive
O=[N+]([O-])c1ccc(N2CCOCC2)cc1NC(c1ccccc1)c1ccccc1	Cruzain noTriton inconclusive
N#Cc1nc(Nc2ccccc2)nc(NC2CCCC2)n1	none (no result: Cruzain noTriton, Cruzain inh Det) | Papain counter 0.45µM
O=C(Nc1nc2ccc(Cl)cc2s1)c1ccco1	Cruzain noTriton inconclusive
Cc1ccc(-c2nc3c(=O)n(C)c(=O)nc-3n(C)n2)cc1	none (no result: Cruzain noTriton, Cruzain inh Det) | Papain counter inactive
COc1ccccc1Nc1nc(-c2sc(NC(=O)c3ccco3)nc2C)cs1	Cruzain noTriton inconclusive
